Shown are actives, neighbours in structure and some others; about 2.7% of the full set was active somewhere.
gsp ag – activates gsp, the McCune-Albright syndrome mutation | gsp mutant cells, cAMP HTRF, 30 min | Potency, µM (titrated, usually from 76.9 µM), for inactives: at the top dose activation (cAMP increase), actives largely listed as activators | actives 0.13% (n = 340,000) | AID 624287; active = well fitted activation curve with a large enough effect; inconclusive = small, poorly fitted or top-dose-only effect, or another doubt; inactive = no such curve, though single readings can be large or run the other way; cell line not stated here;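 also: phosphodiesterase inhibitor Ro 20-1724 added with compounds to block cAMP breakdown; potency is read from the fitted curve at half-maximal effect; nearly all actives have a fitted effect of over 60% in size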
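Cells in DMEM/10% FBS with G418 were pretreated with compounds in DMSO plus […] (300 uM stock) for 30 min at 37C. cAMP was measured by HTRF (cAMP-d2 plus anti-cAMP antibody-K) after 30 min at room temperature.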
gsp antagonist – gsp mutant antagonism | gsp-mutant cells, cAMP HTRF, 30 min | Potency, µM (series often up to 76.9 µM), without a hit: at the highest dose activity change, negative = inhibition, usual class: inhibitors | actives 0.4% (n = 340,000) | AID 624288; calls by dose curve; cell line not stated here;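 also: intracellular cAMP measured with PDE inhibitor Ro 20-1724 present during compound exposure; potency is read from the fitted curve at half-maximal effect; % is scaled to controls: 0 for no effect and ±100 for the full control effect; nearly all actives have a fitted effect of over 65% in size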
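Cells in G418 medium, seeded 16-24 h, 37C; buffer exchange to DPBS + 1 mM CaCl2, 0.5 mM MgCl2, 0.05% BSA; cpds in DMSO + […] (300 uM stock), 30 min 37C; HTRF cAMP detection.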
Akt phos inh – Akt phosphorylation inhibition. Neuro2A IGF-stimulated pAkt S473 HTRF, 20 min; active compounds read low. activity change, % for hits at 50 µM. actives 0.32% (n = 360,000). AID 651550; in the data active = activity change below about -80%; inconclusive = mostly about -51% to -80%; also: % is scaled to controls: 0 for no effect and ±100 for the full control effect
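Neuro2A cells (4,500/well, DMEM with 0.5% FBS) were treated with compound at a single 50 µM final concentration, stimulated with 6 nM IGF for 20 min at 37 °C, and lysed. Phospho-Akt Ser473 was read by HTRF as 665/615 ratio ×10^4.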
ClpP mod – qHTS Assay for Activators of ClpP; ATP-dependent Clp protease proteolytic subunit (Bacillus subtilis (strain 168)), P80244; purified B. subtilis ClpP, FRET peptide cleavage, 20 min; Potency, µM (doses to about 57.5 µM), for the others: top-dose activity change, negative = active; actives 1.9% (n = 340,000); AID 651965, 2013; active = well fitted falling curve with a large enough effect; inconclusive = small, poorly fitted or top-dose-only effect; inactive = no such curve, though single readings can be large or run the other way; also: potency is read from the fitted curve at half-maximal effect; the source files actives as falling curves though it sought activators and does not explain the sign; nearly all actives have a fitted effect of over 65% in size
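Purified B. subtilis ClpP, 10 microg/mL final in Tris/HCl pH8 with KCl, BSA, glycerol and Tween-20, cleaved an Abz/nitrotyrosine-quenched decapeptide. Fluorescence (ex 320, em 430) was read at 0 and 20 min at room temperature. Delta was normalized to 5.8 microM ADEP and DMSO/no-enzyme controls.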
RXFP1 antag – RXFP1 (human) relaxin receptor antagonism | HEK293-RXFP1, relaxin-stimulated cAMP HTRF, 30 min; active compounds read low | Q9HBX9 | activity change, negative = inhibition, % at 57.5 µM | actives 0.59% (n = 350,000) | AID 1259400;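 active = activity change of -60% or lower, but not beyond a set lower limit; inconclusive = change between -60% and -40%, or beyond the set limit; inactive = change above -40%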; also: % is scaled to controls: 0 for no effect and ±100 for the full control effect
Target sequence (Q9HBX9 whole entry, looked up): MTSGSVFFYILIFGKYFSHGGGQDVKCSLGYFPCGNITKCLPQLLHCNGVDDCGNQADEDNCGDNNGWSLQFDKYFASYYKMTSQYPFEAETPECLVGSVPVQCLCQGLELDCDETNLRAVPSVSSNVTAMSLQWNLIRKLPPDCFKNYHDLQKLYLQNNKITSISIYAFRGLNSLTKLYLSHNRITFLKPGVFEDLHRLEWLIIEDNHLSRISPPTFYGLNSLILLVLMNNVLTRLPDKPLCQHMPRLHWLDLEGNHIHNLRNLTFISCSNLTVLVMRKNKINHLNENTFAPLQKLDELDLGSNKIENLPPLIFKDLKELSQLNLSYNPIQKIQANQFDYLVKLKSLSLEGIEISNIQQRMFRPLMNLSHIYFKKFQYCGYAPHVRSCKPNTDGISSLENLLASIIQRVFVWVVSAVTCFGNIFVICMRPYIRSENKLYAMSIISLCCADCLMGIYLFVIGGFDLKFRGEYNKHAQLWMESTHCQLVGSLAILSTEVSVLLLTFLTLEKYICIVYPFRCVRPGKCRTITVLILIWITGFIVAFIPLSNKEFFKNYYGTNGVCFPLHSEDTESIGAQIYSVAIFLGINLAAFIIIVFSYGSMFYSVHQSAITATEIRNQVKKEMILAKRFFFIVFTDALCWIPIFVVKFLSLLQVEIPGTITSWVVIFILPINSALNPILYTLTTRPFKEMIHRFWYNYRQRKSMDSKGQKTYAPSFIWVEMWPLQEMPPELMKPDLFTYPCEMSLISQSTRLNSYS
RXFP1 agonist – agonists of human relaxin receptor RXFP1; Q9HBX9; HEK293T-RXFP1 cAMP TR-FRET, 30 min; response scale: percent of porcine relaxin response, buffer zero; Potency, µM (series often up to 57.5 µM), without a hit: at the top dose activation, actives largely listed as activators; actives 0.3% (n = 370,000); AID 2676; active = well fitted activation curve with a large enough effect; inconclusive = small, poorly fitted or top-dose-only effect; also: potency is read from the fitted curve at half-maximal effect; % is scaled to controls: 0 for no effect and ±100 for the full control effect; nearly all actives have a fitted effect of over 60% in size
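HEK293T cells stably expressing RXFP1 were pretreated with the PDE4 inhibitor Ro 20174, exposed to compounds for 30 min at 37C, lysed, and cAMP was read by TR-FRET. Data normalized to buffer (basal) and 29 nM porcine relaxin (100%).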
* = called active by the depositor; i = inactive; u = inconclusive; x = no result shown; ! = not confirmed by another sample; [ ] = dose if it differs, or a comment.

SMILES	gsp ag	gsp antagonist	Akt phos inh	ClpP mod	RXFP1 antag	RXFP1 agonist
CCCC(CCC)(C(=O)OCC)C(=O)OCC	x	x	x	x	-12	x
O=C(N/N=C/c1cccc2ccccc12)c1ccncc1	0%	-9%	i	0%	-11	-1%
CCC1=Nc2cc(C(=O)NCCCN3CCN(C)CC3)ccc2Sc2ccccc21	22%	-2%	i	0%	8	-1%
CCN(CC)CC(=O)Nc1cc(N(C)C)nc2ccccc12	6%[15.4 µM]	2%	i	x	-13	1%
CCOC(=O)C(C(=O)Nc1ccccn1)C1CCCCC1 (configuration not stated)	u	9%	i	28µM*	-8	-2%
Cc1c(CC(=O)NCCc2ccccc2F)c(=O)oc2c(C)c3occ(C(C)(C)C)c3cc12	x	x	x	u	0	0%
COCCn1c(=O)[nH]c2cc(C(=O)NCCN3CCN(c4cccc(Cl)c4)CC3)ccc2c1=O	-50%	-25%	-118%*	-14%	-1	1%
COc1ccc(CC(=O)N2CCN(C(=O)Cc3ccc(OC)cc3)CC2)cc1	-14%	-14%	i	-5%	-6	2%
O=C(O)c1ccc(NC(=O)c2cccc(C(=O)Nc3ccc(C(=O)O)cc3)n2)cc1	-259%	19%	i	1%	8	16%
Cc1ccccc1C(=O)N1CC/C(=N/OS(=O)(=O)O)c2ccc(Cl)cc21	x	x	x	x	-15	x
COc1ccc(-n2c(-c3ccccc3F)nc3c(cnn3-c3ccc(C)cc3)c2=O)cc1	x	x	x	25µM*	-10	0%
CC(C)CN1C(=O)c2ccc(NC(=O)C3CC3)cc2C1=O	19%	0%	i	-16%	-3	1%
COc1ccc(-c2csc(N(CCCN(C)C)C(=O)c3ccccc3Cl)n2)cc1	36%	20%	i	x	-10	x
CC1(C)CC2CC(C)(CN2C(=O)COC(=O)c2cc(Cl)cc(Cl)c2N)C1 (configuration not stated)	-21%	-1%	i	32µM*	5	4%
CCCCCCCCCCCCCCCC[n+]1ccc(/C=C/c2c(C)[nH]c3ccccc23)cc1	x	x	x	-2%	x	x
CCN(CC)c1ccc(-c2nnc(SCC(=O)NCc3ccco3)n2CC)cc1	x	x	x	-4%	x	x
NS(=O)(=O)c1cc2c(cc1Cl)CN(C1CCCCC1)C2=O	x	x	x	x	-15	x
CCCCCC(=O)Nc1cc(N(C)C)nc2ccccc12	-14%	3%	i	28µM*	-4	-1%
CC(C)(C)C(=O)Nc1ccc2c(c1)C(=O)C(=O)c1ccccc1-2	x	x	x	4%	x	x
Nc1nc(COc2ccccc2C=O)nc(Nc2ccccc2)n1	9%[15.4 µM]	5%	i	25µM*	-2	-1%
CCCc1nc(NC2CCCCC2)c(C#N)c2c1COC(C)(C)C2	-88%	0%	i	35µM*	-14	4%
COc1cc2c(cc1OC)C(c1ccc(N(C)C)cc1)CC(=O)N2 (configuration not stated)	-2%	-12%	i	10µM*	-4	4%
O=C(NCc1ccco1)c1cc(-c2cccs2)nc2ccccc12	-43%	-20%	i	25µM*	10	0%
CSCCC(NC(=O)c1cccc([N+](=O)[O-])c1)C(=O)OCC(=O)N1CCCC1=O (configuration not stated)	-1%	-10%	i	-2%	-6	3%
Cc1ccc(Cl)cc1N1C(=O)CC(Sc2ccccc2N)C1=O (configuration not stated)	u	x	i	1%	-1	x
SMILES	gsp ag	gsp antagonist	Akt phos inh	ClpP mod	RXFP1 antag	RXFP1 agonist
CCCCOc1ccc(-n2nc(C)cc2C)nn1	-6%	-5%	-101%*	-2%	-3	-1%
c1ccc(OCCSc2nnnn2C2CCCCC2)cc1	12%	-12%	-112%*	-1%	-11	-1%
O=C(Cc1cccc2ccccc12)NC(NC(=S)Nc1ccccc1Cl)C(Cl)(Cl)Cl (configuration not stated)	-29%	-16%	i	1%	-63*	5%
COc1cc(/C=C2\CC/C(=C\c3cc(OC)c(O)c(OC)c3)C2=O)cc(OC)c1O	-4%	5%	i	-1%	-7	3%
CCOc1cc(C(=O)Nc2ccc(-c3cn4cccnc4n3)cc2)cc(OCC)c1OCC	x	x	x	16µM*	-10	8%
CCC(C)n1c(=O)c2sccc2n2c(CCCC(=O)N3CCN(c4ccccc4)CC3)nnc12 (configuration not stated)	x	x	x	0%	-11	4%
O=C(NCCc1ccccc1)C(=O)NCC(c1cccs1)S(=O)(=O)c1cccs1 (configuration not stated)	x	x	x	0%	x	1%
COc1ccc(/C=C/c2cnc3ccccc3n2)cc1OC	x	x	x	-7%	x	x
COc1cccc(NC(=O)CN(C)C(=O)c2cc(CN3C(=O)c4ccccc4C3=O)ccc2OC)c1	-3%	-9%	i	0%	-8	x
O=C(/C=C/c1ccccc1)/C=C/c1ccccc1	0%	20%	i	-2%	-67*	6%
Cn1c2ccc(F)cc2c2ncn(CCCN(CCO)CCO)c(=O)c21	-20%	1%	i	28µM*	-4	0%
COc1ccc(-c2ccc(C)cc2)cc1[C@H]1[C@H]2C=CC[C@@H](C)[C@@H]2C(=O)N1Cc1ccccc1	0%	4%	i	-3%	x	2%
O=C(O)CCSCCC(=O)O	-4%	20%	-106%*	0%	-4	3%
CC(C)CNC(=O)COc1ccc2c3c(c(=O)oc2c1)CCC3	-52%	-2%	i	25µM*	15	0%
COc1ccccc1N1CCN(C(=O)c2cccc(S(=O)(=O)N3c4ccccc4CC3C)c2)CC1 (configuration not stated)	11%	32µM*	i	-3%	-3	x
COc1ccc(-c2nnc(NC(=O)CSc3ccc(C)cc3)s2)cc1OC	1%	2%	i	-15%	18	8%
Cc1cccc(N2CCN(C(=O)C3CCN(S(=O)(=O)c4cccc5nsnc45)CC3)CC2C)c1 (configuration not stated)	17%	35µM*	i	1%	-8	0%
